What was measured:
Assay in all cases: PBM binding z-score (relative to random genomic background probes); higher = stronger binding; sequences stand for … in GC…GCGATTGACAGCGTAGAATGAAGG
[1] = system: FXR:RXRa (NR concentration 270 nM, RXRa partner concentration 90 nM)
In short: (§1)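 Custom Agilent 4×180K protein-binding microarrays carried double-stranded probes, each with a 34-nt variable region. These regions held direct-repeat seeds, single-nucleotide variants, half-site ablations and random human genomic background sequences. Ligand-free nuclear receptor dimers were incubated on the arrays for 1 h, antibodies against each partner (one per run) detected binding, and scanned fluorescence was regression-normalized. Binding z-scores take the random background probes as reference.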

[2] = system: LXRa:RXRa (NR concentration 270 nM, RXRa partner concentration 90 nM)
In short: as §1

[3] = system: LXRa homodimer (NR concentration 270 nM)
In short: as §1

[4] = system: LXRb:RXRa (NR concentration 270 nM, RXRa partner concentration 90 nM)
In short: as §1

[5] = system: LXRb homodimer (NR concentration 270 nM)
In short: as §1

[6] = system: PPARa:RXRa (NR concentration 270 nM, RXRa partner concentration 90 nM)
In short: as §1

[7] = system: PPARg:RXRa (NR concentration 180 nM, RXRa partner concentration 90 nM)
In short: as §1

[8] = system: PPARg:RXRa 270nM:90nM, anti-RXR (NR concentration 270 nM, RXRa partner concentration 90 nM)
In short: as §1

[9] = system: PPARg:RXRa 30nM:10nM, anti-RXR (NR concentration 30 nM, RXRa partner concentration 10 nM)
In short: as §1

[10] = system: PPARg:RXRa 90nM:30nM, anti-RXR (NR concentration 90 nM, RXRa partner concentration 30 nM)
In short: as §1

[11] = system: PPARg:RXRa DBDmut IVT, anti-RXR (DBD mutation: RXRa K156A/R161A, NR concentration 270 nM, RXRa partner concentration 90 nM)
In short: as §1

[12] = system: PPARg:RXRa IVT, anti-PPARg (NR concentration 270 nM, RXRa partner concentration 90 nM)
In short: as §1

[13] = system: PPARg DBDmut:RXRa IVT, anti-PPARg (DBD mutation: PPARg1 K132A/R137A, NR concentration 270 nM, RXRa partner concentration 90 nM)
In short: as §1

[14] = system: PPARg DBDmut IVT, anti-PPARg (DBD mutation: PPARg1 K132A/R137A, NR concentration 270 nM)
In short: as §1

[15] = system: PPARg homodimer (NR concentration 180 nM)
In short: as §1

[16] = system: PXR:RXRa (NR concentration 270 nM, RXRa partner concentration 90 nM)
In short: as §1

[17] = system: PXR homodimer (NR concentration 270 nM)
In short: as §1

[18] = system: RARa:RXR (NR concentration 270 nM, RXRa partner concentration 90 nM)
In short: as §1

[19] = system: RARa homodimer (NR concentration 270 nM)
In short: as §1

[20] = system: RARb:RXRa (NR concentration 270 nM, RXRa partner concentration 90 nM)
In short: as §1

Sequence	PBM binding z-score [1]	PBM binding z-score [2]	PBM binding z-score [3]	PBM binding z-score [4]	PBM binding z-score [5]	PBM binding z-score [6]	PBM binding z-score [7]	PBM binding z-score [8]	PBM binding z-score [9]	PBM binding z-score [10]	PBM binding z-score [11]	PBM binding z-score [12]	PBM binding z-score [13]	PBM binding z-score [14]	PBM binding z-score [15]	PBM binding z-score [16]	PBM binding z-score [17]	PBM binding z-score [18]	PBM binding z-score [19]	PBM binding z-score [20]
AGAATGAGGTTAAGATCAGGGATACAGAATACAT	2.25	1.75	0.0573	1.78	0.0208	3.7	2.77	2.46	0.866	1.71	3.07	2.89	0.847	0.843	0.828	1.23	0.547	2.08	0.49	1.92
GATACAGGGTCAGCGAGAGGCCAGAGTATGGAAA	5.07	3.15	-0.446	2.63	-1.12	5.05	4.14	3.78	1.07	2.38	1.16	2.78	-0.0146	-0.645	2.81	3.7	0.293	4.49	0.19	4.26
GCAGACAGGTGAAACGCAGATAACTCAGGGTGGC	-0.337	-0.00809	-0.429	-0.285	-0.813	0.654	1.04	-0.0865	-0.367	-0.137	1.09	0.225	0.243	-0.959	0.214	-0.239	-0.278	-0.0859	-0.365	0.56
CGAACTATGTCATCCAGGACAGTGAATACATTGA	0.102	-0.0297	0.258	0.236	0.0323	1.01	1.11	1.06	0.663	0.773	3.74	2.94	1.29	1.1	0.502	0.317	-0.051	0.733	0.52	0.805
GCAAACAGGTGAAACGCAGGTAACTCAGGGTGGC	-0.182	-0.0525	-0.463	-0.425	-0.88	0.919	0.672	0.158	-0.786	-0.33	2.26	1.32	-0.68	-0.00566	-0.416	-0.255	-0.519	0.397	-0.686	0.596
CGTCCAAGGTCATAGGTCAGTGAAGAGATGACGG	7.34	5.78	1.65	4.74	1.02	6.22	7.76	7.27	5.12	7.07	3.46	4.78	0.896	-0.0935	3.35	5.48	1.01	6.98	1.13	5.36
CCTAGTTGGACAGGAGGTCACACACCGGATATGA	3.17	3.27	1.86	3.19	0.666	4.11	2.52	2.96	0.938	2.35	0.493	2.64	0.73	0.338	3.06	4.13	1.32	4.3	1.71	3.23
ATATGTAGGTTACATCCGGGTCATTGAGGCTATG	2.34	4.14	1.44	2.74	1.01	4.44	5.78	5.04	2.75	4.39	7.27	7.27	2.02	2.36	1.82	3.65	4.12	3.65	0.615	2.38
AGAATGAGGTTACCACAGATCAGGGAAACGCTTG	1.97	6.39	-0.0372	3.08	-0.518	3.53	2.72	2.65	1.11	1.73	3.9	3.38	1.25	0.385	1.11	1.05	0.472	1.98	0.262	1.99
ACAGACAGGTGATGAAGGTAAATCAGGCTATCAT	-0.0911	-0.136	-0.0858	0.169	-0.557	0.252	0.707	0.0594	-0.0828	-0.0561	-0.0404	0.544	0.329	0.144	0.185	-0.214	-0.0702	0.248	0.26	0.21
CCTGCTGGGTCATGGTCAGCTAATCTACAGTATG	2.47	1.59	-0.658	1.42	-0.697	3.32	1.97	2.53	0.317	1.69	2.64	2.73	-0.296	0.15	0.949	1.24	-0.638	2.02	-0.488	3.35
TAGCCTAGGTCATGCGGACCAGTATAGTGTCGGC	3.93	3	0.318	1.59	-0.198	3.33	1.99	2.5	0.202	1.38	1.69	2.81	-0.0719	-0.526	0.843	1.31	-0.745	2.2	-0.507	3.65
CCTAGTAGTTGACCATAAGGGCAACCGAAGCTCG	0.577	0.379	0.118	0.228	0.0472	0.369	0.269	0.285	-0.556	0.0396	-0.333	0.506	-0.485	-0.576	1.26	0.431	0.221	0.651	0.534	1.49
CGTCCAAGGTCAAGGTCTGTGAAAGAGACTCGAA	7.12	4.99	0.422	3.92	0.346	5.39	4.93	5.76	1.41	3.96	3.42	3.88	2.1	0.39	4.29	3.72	0.462	4.54	1.7	5.24
